Laboratory results taken from PubChem BioAssay AID686979 (National Center for Advancing Translational Sciences (NCATS), 2013).
Hit rate of the full screen: of about 420,000 compounds, about 50,000 (12%) were called active. Not shown: some 26% with an inconclusive outcome. Calls come from the whole dose curve; as a rule, active = well fitted inhibition curve with a large enough effect; inconclusive = small, poorly fitted or top-dose-only effect; inactive = flat fitted curve, though single readings scatter. The entries come from a sample that favours actives as a whole.

experiment: qHTS for Inhibitors of human tyrosyl-DNA phosphodiesterase 1 (TDP1): qHTS in cells in presence of CPT; settings: chicken DT40 Tdp1-/-;hTDP1 cells + 20 nM CPT, ATP luminescence, 48 h; series mostly up to 46.2 µM; activity change, negative = growth inhibition: at the top concentration; note: nearly all actives have a fitted effect of over 55% in size
Summary of the method: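 Cell growth measured by CellTiter-Glo luminescence after a minimum 48 h, 37 C compound exposure with 20 nM CPT in Tdp1-knockout DT40 cells stably expressing hTDP1, seeded 400/well; qHTS titration format.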
% is set by controls: 0 for no effect and ±100 for the full control effect; potency is the fitted concentration of half-maximal effect.

With NC(=O)c1ncc(C(F)(F)F)cc1Oc1ccc(F)cc1 as the compound, how does the “activity change, negative = growth inhibition” value read?
Its value is 0.776% (inactive).

For Cc1ccc(CCNC(=O)CN2C(=O)CSc3ccc(S(=O)(=O)N4CCOCC4)cc32)cc1, which “activity change, negative = growth inhibition” value is on record?
Its value is -30.8% (inactive).

Which “activity change, negative = growth inhibition” value does the source give for COc1ccc(-n2c(=O)[nH]c3cc(C(=O)NCCc4ccc(OC)c(OC)c4)ccc3c2=O)c(OC)c1 here?
The value was -11.1% (inactive).

For Cc1cc(NC(=O)/C=C/C(=O)N(c2ccccc2C)C(C(=O)NC2CCCC2)c2ccc(F)cc2)no1 (stereo not given), which Potency is on record?
Its Potency is 20.6 µM (active).

Which “activity change, negative = growth inhibition” value does the source give for COc1cc(C)ccc1OCCSc1nc2ccc(NC(=O)c3ccc(C)cc3)cc2s1 here?
The value was -27.4% (inactive).

With Cc1ccc(F)cc1NC(=O)c1cccc(N(C)C)c1 as the compound, how does the “activity change, negative = growth inhibition” value read?
The value was 4.84% (inactive).

Which “activity change, negative = growth inhibition” value does the source give for COc1ccc(CCNC(=O)COC(=O)c2ncc(Cl)c(Cl)c2Cl)cc1OC here?
The value was -11.5% (inactive).

For Cc1ccc(C)c(N2CCN(C(=O)CN3C(=O)COc4ccc(S(=O)(=O)N5CCCCCC5)cc43)CC2)c1, which Potency is on record?
Its Potency is 16.4 µM (active).

For COc1cccc(CNC(=O)C2CCC(CNS(=O)(=O)c3cccs3)CC2)c1 (stereo not given), which “activity change, negative = growth inhibition” value is on record?
The value was -7.39% (inactive).

Which “activity change, negative = growth inhibition” value does the source give for O=C(COC(=O)c1ccccc1O)NCc1ccco1 here?
Its value is -1.93% (inactive).

For CN(Cc1ccccc1)C(=O)COc1ccccc1, which “activity change, negative = growth inhibition” value is on record?
The value was -19.8% (inactive).

For CSc1cccc(NC(=O)CN2C(=O)COc3ccc(S(=O)(=O)N4CCOCC4)cc32)c1, which “activity change, negative = growth inhibition” value is on record?
The value was -17.9% (inactive).

With Cc1ccc(C)c(S(=O)(=O)N2CCN(C(=O)Nc3ccccc3)CC2)c1 as the compound, how does the “activity change, negative = growth inhibition” value read?
Its value is 1.6% (inactive).

For Cc1nccn1CCCNC(=O)CC1C(=O)NCCN1Cc1ccc(Cl)c(F)c1 (stereo not given), which “activity change, negative = growth inhibition” value is on record?
Its value is 9.86% (inactive).

Which Potency does the source give for COc1cc(C)c(C)cc1S(=O)(=O)N1CCCc2ccccc21 here?
The Potency was 16.4 µM (active).

Which “activity change, negative = growth inhibition” value does the source give for COc1ccc(-c2csc(N3CCN(Cc4ccc5c(c4)OCO5)CC3)n2)cc1 here?
The value was -5.07% (inactive).

Which “activity change, negative = growth inhibition” value does the source give for COc1cc(C(=O)N2CCN(C(=O)COc3cccc(C)c3)CC2)cc(OC)c1OC here?
The value was 10.3% (inactive).

With COC(=O)c1ccc(COc2ccc(C#N)cc2)o1 as the compound, how does the “activity change, negative = growth inhibition” value read?
Its value is -0.114% (inactive).

Which Potency does the source give for O=C(CSc1nc(-c2cccc(F)c2)[nH]c1-c1ccccc1)Nc1ccc2c(c1)OCO2 here?
Its Potency is 10.3 µM (active).

For Cc1ccc(Cn2cc(C(=O)NN)c(=O)c3ccc(F)cc32)cc1, which “activity change, negative = growth inhibition” value is on record?
The value was -22.5% (inactive).

For COc1ccc(CCNC(=O)CCCn2c(=O)c3ccccc3n(Cc3ccc(C)cc3)c2=O)cc1OC, which Potency is on record?
The Potency was 23.1 µM (active).

For CCN(CC(=O)Nc1ccc(S(=O)(=O)N2CCCC2)cc1)CC(=O)Nc1cccc(OC)c1, which “activity change, negative = growth inhibition” value is on record?
Its value is -0.0362% (inactive).

Which “activity change, negative = growth inhibition” value does the source give for CC1=C(C(=O)OCc2ccc(C)cc2)C(c2c(Cl)cccc2Cl)CC(=O)N1 (stereo not given) here?
Its value is -45.1% (inactive).

Which Potency does the source give for CCOC(=O)c1sc(=S)n(-c2cccc(OC)c2)c1N here?
Its Potency is 35.5 µM (active).

With Fc1ccc(CNc2nc3ccccc3n3nnnc23)cc1 as the compound, how does the “activity change, negative = growth inhibition” value read?
The value was 0.303% (inactive).

For Cc1cc(C)cc(NC(=O)Cc2csc(C)n2)c1, which Potency is on record?
The Potency was “inactive”.

Which Potency does the source give for CCCCNC(=O)C[C@@H]1C[C@@]2(C(=O)OCC)CCC=C2N(Cc2cccc3ccccc23)C1=O here?
The Potency was 16.4 µM (active).

For CCOC(=O)c1cc2c(nc1NC(=S)Nc1ccccc1)CC(C)(CC)OC2 (stereo not given), which “activity change, negative = growth inhibition” value is on record?
Its value is 0.397% (inactive).

Which “activity change, negative = growth inhibition” value does the source give for Cc1cc(C)c(S(=O)(=O)N(C)CC(=O)NCC2CCCO2)c(C)c1 (stereo not given) here?
Its value is -8.5% (inactive).

For COCCn1c(C)cc(C(=O)CSc2ncnc3sc4c(c23)CCC4)c1C, which “activity change, negative = growth inhibition” value is on record?
Its value is -11.5% (inactive).

For Cc1cccc2c(=O)cc(CSc3ccccc3NC(=O)C(C)C)[nH]c12, which “activity change, negative = growth inhibition” value is on record?
Its value is -5.53% (inactive).

For COC(=O)c1cc(NC(=O)Cc2ccccc2[N+](=O)[O-])ccc1Cl, which “activity change, negative = growth inhibition” value is on record?
The value was -7.47% (inactive).

With O=c1c2ccccc2nc2n1C(CSCc1cccc(C(F)(F)F)c1)CS2 (stereo not given) as the compound, how does the Potency read?
Its Potency is 3.66 µM (active).

With O=c1[nH]c2ccccc2n2c(-c3ccccc3)nnc12 as the compound, how does the Potency read?
Its Potency is 20.6 µM (active).

For COc1cccc(NC(=O)CN2CCN(c3nc(-c4cccc(OC)c4)cs3)CC2)c1, which “activity change, negative = growth inhibition” value is on record?
Its value is -27.1% (inactive).

For Cc1cccc(CN2CCC(n3nccc3NC(=O)c3ccccc3C)CC2)n1, which “activity change, negative = growth inhibition” value is on record?
The value was -19.4% (inactive).

Which “activity change, negative = growth inhibition” value does the source give for O=C(/C=C/c1ccc2c(c1)OCO2)NCc1ccc(F)cc1 here?
The value was -20.8% (inactive).

Which “activity change, negative = growth inhibition” value does the source give for COc1ccccc1-c1nc(N2CCN(C)CC2)c2ccccc2n1 here?
Its value is 7.98% (inactive).

Which “activity change, negative = growth inhibition” value does the source give for Cc1cc(C)cc(Oc2c(C(F)(F)F)oc3cc(OCC(=O)O)ccc3c2=O)c1 here?
Its value is -5.4% (inactive).

Which “activity change, negative = growth inhibition” value does the source give for Cc1ccc(/C=C2\SC(=S)N(CCC(=O)Nc3ccc(O)cc3)C2=O)cc1 here?
The value was 12% (inactive).

For CCOC(=O)c1ccc(NC(=O)Cn2cc(S(=O)(=O)Cc3ccccc3F)c3ccccc32)cc1, which “activity change, negative = growth inhibition” value is on record?
Its value is -26.9% (inactive).

With Cc1c(C(=O)NC(C)C2CC3CCC2C3)cccc1[N+](=O)[O-] (stereo not given) as the compound, how does the “activity change, negative = growth inhibition” value read?
The value was -8.19% (inactive).

Which “activity change, negative = growth inhibition” value does the source give for O=C(Nc1ccccc1N1CCOCC1)c1ccc(OCc2cscn2)cc1 here?
Its value is -9.05% (inactive).

For CC[C@]12c3[nH]c4ccc(Cl)cc4c3CCN1C(=O)[C@@H](CC(=O)NCCCOC)C[C@@H]2C(=O)N1CCN(C(=O)c2ccco2)CC1, which “activity change, negative = growth inhibition” value is on record?
The value was -26.2% (inactive).

With COCCCNC(=O)CNC(=O)c1nn(-c2ccc(OC)cc2)c(=O)c2ccccc12 as the compound, how does the “activity change, negative = growth inhibition” value read?
Its value is 17.6% (inactive).

For N#CC1(NC(=O)COC(=O)CSc2ccc(F)cc2)CCCCC1, which “activity change, negative = growth inhibition” value is on record?
Its value is -20.6% (inactive).

For CCOc1ccccc1CNC(=O)c1ccc2c(c1)nc1n2CCC(C)C1 (stereo not given), which “activity change, negative = growth inhibition” value is on record?
The value was -1.2% (inactive).

Which “activity change, negative = growth inhibition” value does the source give for COc1cc(C(=O)Nc2ccc(OCc3cc(=O)n4ccc(C)cc4n3)cc2)cc(OC)c1OC here?
The value was -7.29% (inactive).

With CCOc1ccc(C(C)=O)cc1COC(=O)CNC(=O)c1cccs1 as the compound, how does the “activity change, negative = growth inhibition” value read?
Its value is -9.43% (inactive).

With CC(=O)N/C(=C/c1ccc(Cl)cc1)C(=O)NCCc1c[nH]c2ccccc12 as the compound, how does the “activity change, negative = growth inhibition” value read?
The value was -13.8% (inactive).

With COc1ccc(NC(=O)CN(C)C(=O)CNC(=O)C2CCCCC2)cc1 as the compound, how does the “activity change, negative = growth inhibition” value read?
Its value is 4.05% (inactive).

With CCN(CC)C(=O)[C@H]1C[C@H](CC(=O)NCC23CC4CC(CC(C4)C2)C3)C(=O)N2CCc3c([nH]c4cc(CCC(=O)N(C)C)ccc34)[C@]12C as the compound, how does the Potency read?
The Potency was 20.6 µM (active).

Which “activity change, negative = growth inhibition” value does the source give for O=C(NCCN1CCOCC1)c1cc(-c2cccs2)nc2ccccc12 here?
Its value is -6.74% (inactive).

For COc1ccc(C)cc1Nc1nc(-c2c(C)[nH]c3ccccc23)cs1, which “activity change, negative = growth inhibition” value is on record?
The value was -20.2% (inactive).

For O=C1CCC[C@@H]2C[C@@]3(C[C@@H]4CCN1[C@H]24)Nc1ccccc1NC3=NCc1ccccc1, which “activity change, negative = growth inhibition” value is on record?
The value was -16.3% (inactive).

With CCc1ccc(N(C(=O)c2csnn2)C(C(=O)NC2CCCCC2)c2cccnc2)cc1 (stereo not given) as the compound, how does the “activity change, negative = growth inhibition” value read?
Its value is -12.1% (inactive).

Which “activity change, negative = growth inhibition” value does the source give for CCCCc1ccc(NC(=O)NCc2cccnc2)cc1 here?
Its value is -25% (inactive).

Which “activity change, negative = growth inhibition” value does the source give for CC(OC(=O)c1cccc(S(=O)(=O)N2CCOCC2)c1)C(=O)NCC1CCCCC1 (stereo not given) here?
The value was -12.7% (inactive).

Which “activity change, negative = growth inhibition” value does the source give for O=C(Nc1ccc(-c2cscn2)cc1)C1CCCN(Cc2ccc(CO)o2)C1 (stereo not given) here?
Its value is -16.9% (inactive).

With COc1ccc(CC(=O)NCc2nnc(SCC(=O)Nc3ncc(C)s3)n2C)cc1 as the compound, how does the Potency read?
The Potency was 16.4 µM (active).

With CCOC(=O)C1CCCN(S(=O)(=O)c2ccc(-n3cnnn3)c(C)c2)C1 (stereo not given) as the compound, how does the “activity change, negative = growth inhibition” value read?
The value was -25.7% (inactive).

For CCC(C)(C)C1CCC(=NNC(=O)c2ccc(Br)o2)CC1 (stereo not given), which “activity change, negative = growth inhibition” value is on record?
Its value is -18.5% (inactive).

Which “activity change, negative = growth inhibition” value does the source give for COc1ccc(-c2nc(SCC(=O)N3CCCC3)n[nH]2)cc1 here?
The value was -4.75% (inactive).

Which “activity change, negative = growth inhibition” value does the source give for CC(=O)c1ccc(N2CCN(CC(O)c3ccccc3)CC2)cc1 (stereo not given) here?
Its value is 20.2% (inactive).

With Cc1csc2nc(COc3ccc(NC(=O)COc4ccccc4)cc3)cc(=O)n12 as the compound, how does the “activity change, negative = growth inhibition” value read?
The value was -21.1% (inactive).
